# Assay outcomes from PubChem BioAssay.
# HT1080NT lethal: kills 2HG-producing HT-1080-NT fibrosarcoma cells; HT-1080-NT fibrosarcoma viability, CellTiter-Glo ATP luminescence, 48 h; Potency, µM (doses to about 46.1 µM), for inactives: at the top dose activity, negative = less viability, usual class: cytotoxic; 360,000 compounds, 1.6% hits;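 also: NT is the 2HG producing partner of a matched IDH1 knockdown line; potency is read from the fitted curve at half-maximal effect; 0% = DMSO-treated cells and -100% = media-only wells without cells; nearly all actives have a fitted effect of over 55% in size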
#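 Fibrosarcoma NT cells, 750 per well in 5% FBS RPMI, were exposed to compound for 48 hours. Viability: CellTiter-Glo luminescence.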
# DT40 TDP1 CPT: growth inhibition of DT40 Tdp1-/-;hTDP1 cells with camptothecin (screen for TDP1 inhibitors). AID 686979. chicken DT40 Tdp1-/-;hTDP1 cells + 20 nM CPT, ATP luminescence, 48 h. 420,000 compounds, 12% hits. Potency, µM (titrated, usually from 46.2 µM), inactives show top-dose activity change, negative = growth inhibition, hits mostly inhibitors; also: potency is read from the fitted curve at half-maximal effect; nearly all actives have a fitted effect of over 55% in size
#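 Cell growth measured by CellTiter-Glo luminescence after a minimum 48 h, 37 C compound exposure with 20 nM CPT in Tdp1-knockout DT40 cells stably expressing hTDP1, seeded 400/well; qHTS titration format.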
# HT1080 IDH1KD tx: kills HT-1080 cells with IDH1 knockdown; HT-1080 IDH1 knockdown viability, ATP luminescence, 48 h; 360,000 compounds, 2% hits; Potency, µM (series often up to 46.1 µM), without a hit: at the top dose activity, negative = toxicity, hits mostly cytotoxic; AID 686971;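 also: potency is read from the fitted curve at half-maximal effect; 0% = DMSO wells and -100% = cell-free medium wells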
#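 After a 2 h attachment period, IDH1KD HT-1080 cells took pin-transferred compound for 48 h at 37 °C; ATP-based luminescence after 10 min room-temperature reagent incubation reported viability.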
# IL-1B inflam inh: blocks inflammasome-driven IL-1 beta release | THP-1 LPS/ATP IL-1B secretion, AlphaLISA, 16 h; active compounds read low | activity change, % at 57.5 µM | 360,000 compounds, 4.7% hits; in the data active = activity change below about -50%; inconclusive = mostly about -30% to -49%
#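 Secreted IL-1B measured by AlphaLISA bead assay after 16 h compound exposure of THP-1 cells; compounds (final up to 57.5 uM) added 1 h before LPS (250 ng/mL) and ATP (1.25 mM) stimulation; lower signal means less secretion.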
# ALOX12 inh: ALOX12 (human) lipoxygenase inhibition; P18054; purified 12hLO, xylenol orange hydroperoxide absorbance; Potency, µM (series often up to 108 µM), for inactives: at the highest dose activity change, negative = inhibition, hits mostly inhibitors; 580,000 compounds, 1.1% hits; AID 1671190; also: potency is read from the fitted curve at half-maximal effect
# Target sequence (P18054 whole entry, looked up): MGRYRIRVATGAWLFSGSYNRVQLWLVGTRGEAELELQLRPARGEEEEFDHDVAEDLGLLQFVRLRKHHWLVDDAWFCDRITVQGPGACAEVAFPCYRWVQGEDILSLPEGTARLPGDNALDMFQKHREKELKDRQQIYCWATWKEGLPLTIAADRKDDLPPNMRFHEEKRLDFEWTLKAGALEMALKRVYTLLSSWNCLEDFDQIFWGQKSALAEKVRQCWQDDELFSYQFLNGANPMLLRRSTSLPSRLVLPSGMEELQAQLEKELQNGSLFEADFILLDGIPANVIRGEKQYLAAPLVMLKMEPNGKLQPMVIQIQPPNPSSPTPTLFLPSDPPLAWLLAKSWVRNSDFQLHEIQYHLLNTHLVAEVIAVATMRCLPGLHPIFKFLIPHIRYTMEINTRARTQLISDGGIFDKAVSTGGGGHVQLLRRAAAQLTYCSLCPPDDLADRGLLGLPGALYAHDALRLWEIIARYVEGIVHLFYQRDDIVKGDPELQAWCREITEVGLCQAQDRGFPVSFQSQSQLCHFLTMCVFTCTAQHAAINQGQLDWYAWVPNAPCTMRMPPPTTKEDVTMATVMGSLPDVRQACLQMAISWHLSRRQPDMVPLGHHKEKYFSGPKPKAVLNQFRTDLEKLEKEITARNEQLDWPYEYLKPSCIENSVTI
#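 Purified human 12hLO (150 nM final) in 25 mM Hepes, 0.01% Triton X-100, pH 7.0 was preincubated 15 min at room temperature with compound. Then 40 uM arachidonic acid was added, 30 min. Hydroperoxide was read by Fe-XO absorbance ratio 573/405 nm.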
# TDP1 cell noCPT: qHTS for Inhibitors of human tyrosyl-DNA phosphodiesterase 1 (TDP1): qHTS in cells in absence of CPT | DT40 Tdp1-/- hTDP1 cells, no CPT, ATP luminescence, 48 h | Potency, µM (top dose mostly 46.2 µM), for the others: top-dose activity change, negative = growth inhibition, hits mostly inhibitors | 420,000 compounds, 15% hits | AID 686978, 2013; also: potency is read from the fitted curve at half-maximal effect; nearly all actives have a fitted effect of over 55% in size
#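 DT40 Tdp1-/-;hTDP1 cells, no CPT (DMSO vehicle only), 400 cells/well; compounds pin-transferred; ≥48 hr, 37 °C; CellTiter-Glo 30 min RT dark, luminescence read.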
# The depositor's hits bear a star; i = inactive; ? = inconclusive; . = no result shown; [ ] = dose if it differs, or a comment. This excerpt belongs to a sample that is enriched for hits. Unless noted, calls follow the shape of the dose curve; as a rule, active = well fitted curve in the direction sought with a large enough effect; inconclusive = small, poorly fitted or top-dose-only effect, or another doubt; inactive = no such curve, though single readings can be large; an effect the other way counts as inactive or inconclusive. Unless noted, % is scaled to controls: 0 for no effect and ±100 for the full control effect.
SMILES,HT1080NT lethal,DT40 TDP1 CPT,HT1080 IDH1KD tx,IL-1B inflam inh,ALOX12 inh,TDP1 cell noCPT
O=[N+]([O-])c1ccc(/C=N/NC2=NS(=O)(=O)c3ccccc32)cc1,-4%,-13%,-5%,-17,1%,4%
CCOC(=O)c1ccccc1OCc1cc(C2Nc3ccccc3C(=O)N2c2cccc3ccccc23)ccc1OC (stereo not drawn),.,6%,.,.,.,?
COc1cccc(-c2cc(C(=O)Nn3cnnc3)c3ccccc3n2)c1,?,-14%,1%[9.24 µM],18,8%,-19%
O=C(CN1CCN(C(=O)CCc2ncc(-c3ccccc3Cl)o2)CC1)Nc1cccc(F)c1,.,.,.,.,-6%,.
O=C1NC(Cc2ccccc2)c2nc3ccc(Cl)cc3c(=O)n2-c2cc3ccccc3cc21 (stereo not drawn),-19%,?,?,16,?,7.3µM*
CCC(=O)N1CCN=C1SCc1cccc(C(F)(F)F)c1,-1%,?,-4%,-7,56%,?
CC(C)(C)c1ccc2c(c1)C(C[C@H]1CN(S(C)(=O)=O)CC[C@H]1CC(=O)O)=NCC2,.,.,.,.,5%[176 µM],.
C/C(=C\C(=O)c1ccccc1)Nc1ccc(O)cc1,-3%,-26%,?,-12,-17%,?
O=C(Cn1c(=O)[nH]c2ccccc2c1=O)N1CCN(c2ccccc2)CC1,.,.,.,.,0%,.
CCS(=O)(=O)c1ccc(-c2csc(-c3ccccc3)n2)c(Cl)c1Cl,-14%,16µM*,-21%,-12,i,21µM*
CCOc1ccc(N2CC(O)(c3ccc(F)cc3)[N+]3=C2CCCC3)cc1 (stereo not drawn),-17%,-14%,-3%,-8,i,23µM*
CCCC(=O)N(C)c1ccc(/C=C2\C=Cc3ccccc32)cc1,.,3.2µM*,.,.,.,2.2µM*
COCCn1nnnc1C(c1cc2cc(OC)ccc2[nH]c1=O)N1CCC(Cc2ccccc2)CC1 (stereo not drawn),0%,15µM*,-2%,?,-39%,23µM*
COc1ccc(-c2cc(N3CCC(NC(=O)c4ccc(C)s4)CC3)n[nH]2)cc1,.,.,.,.,60%,.
O=C(NCc1ccccc1)c1ccc(N2CCC3(CC2)CC(c2ccc(Cl)cc2)=NO3)c([N+](=O)[O-])c1,-4%,6.5µM*,-1%,?,12%,?
CC(C)CNC(=S)NNC(=O)c1csc2c1CCC(C)C2 (stereo not drawn),?,?,?,?,?,21µM*
O=C(Nc1ccc(Cl)cc1)c1nc2c(o1)CCN(Cc1cnc[nH]1)CC2,.,.,.,.,74%[176 µM],.
CCOc1ccc2[nH]c3c(N4CCc5ccccc5C4)ncnc3c2c1,18µM*,15µM*,10µM*,.,?,16µM*
COc1ccc(N2C[C@H](Cc3ccccc3)[C@@H](CC(=O)Nc3ccccc3)C2=O)cc1,-5%,?,-7%,-6,-1%,21µM*
COCCC(=O)N[C@H]1CC[C@]2(C)CC[C@@H]([C@H](C)C(=O)N3CCCC3)[C@H](O)[C@H]2[C@@H]1C,.,.,.,.,49%[176 µM],.
Clc1ccc(/C(Cc2nc3ccccc3[nH]2)=N\Nc2ccccc2)cc1,?,?,?,-84*,?,?
CC(C)CN1CCN(C(=O)CCC[C@@H]2[C@H]3CCCN4CCC[C@@H](CN2C(=O)c2cccnc2)[C@@H]34)CC1,.,.,.,.,45%,.
O=CNc1cc(-c2ccc(C(=O)NC3CC3)cc2)cn2c(-c3ccc(F)cc3)cnc12,?,23µM*,8.2µM*,-78*,2%,23µM*
COc1ccc2c(c1)OC[C@H]1[C@H]2N2C(=O)CN(C)C(=O)[C@@]2(C)[C@H]1c1ccccc1,?,?,13%,10,-19%,-18%
Cc1ccc2nc(NC(=O)CSc3nncc(=O)n3N)sc2c1,-3%,?,8%,2,-11%,16µM*
SMILES,HT1080NT lethal,DT40 TDP1 CPT,HT1080 IDH1KD tx,IL-1B inflam inh,ALOX12 inh,TDP1 cell noCPT
S=C1NC[C@H](c2ccccc2)N1CC1CCCCC1,-1%,21µM*,7%,-5,?,23µM*
Nc1ccc[n+](CC(=O)c2ccc(F)cc2)c1,.,14µM*,.,.,.,10µM*
C/C(=N\NC(=O)CO/N=C(\C)c1cccs1)c1ccc(N)cc1,1%,-4%,0%,19,24%,-3%
Cc1cccc(-c2nc(CC(=O)N(C)CC(=O)Nc3cccc(F)c3)cs2)c1,.,.,.,.,-1%,.
CCOc1ccccc1NC(=O)C1CCN(S(=O)(=O)c2ccc3[nH]c(=O)ccc3c2)CC1,.,-5%,.,.,-9%,-19%
COc1cccc(C(=O)Nc2ncc3c(n2)CC(C)(C)CC3=O)c1,-13%,?,-12%,-4,?,16µM*
COCCCN1C(=O)c2[nH]nc(-c3ccccc3O)c2C1c1ccc(OCc2ccccc2)cc1 (stereo not drawn),.,?,.,.,-8%,?
CCN(c1ccccc1)S(=O)(=O)c1ccc(OC)c(NC(=O)CNCCc2ccccc2)c1,?,26µM*,?,?,0%,21µM*
O=C(Nc1nnc(-c2cccs2)o1)c1cccc(Oc2ccccc2)c1,?,10µM*,?,27,-12%,7.3µM*
O=C(/C=C/c1ccco1)Nc1cccc(NC(=O)/C=C/c2ccco2)n1,0%,23µM*,12%,10,-30%,21µM*
O=C(c1cc(C(=O)N2CCCC2)cc([N+](=O)[O-])c1)N1CCCC1,0%,3%,1%,5,8%,7%
Cn1c(=O)n(C)c2cc(NS(=O)(=O)c3ccc(C(C)(C)C)cc3)c(NCc3ccccc3)cc21,.,21µM*,.,.,?,23µM*
Cc1ccc(N(C)C(=O)c2ccc3c(Cl)c4c(nc3c2)CCC4)cc1C,-27%,?,?,-65*,15%,?
COc1ccc(C(=O)C(=NNc2ccccc2)c2ccc(OC)cc2)cc1,9%,?,-6%,-55*,-4%,?
CC(=NO)C1CCC2C3CCC4CC(=NO)CCC4(C)C3C(C)(O)CC12C (stereo not drawn),9%,?,16%,24,0%,15µM*
O=C(O)CCCC(=O)OCCCc1cc2ccccc2c(=O)o1,.,.,.,.,-7%,.
O=C1CCC(C(=O)OCC(=O)N2N=C3/C(=C/c4ccccc4)CCCC3C2c2ccccc2)N1 (stereo not drawn),2%,?,-12%,14,0%,23µM*
O=C(NNC(=O)OCc1ccccc1)OCc1ccccc1,5%,-2%,-11%,-7,23%,-9%
CCN(CC)C(=O)c1sc(NC(=O)c2cccc([N+](=O)[O-])c2)c(C#N)c1C,9%,21µM*,4%,2,-26%,16µM*
Cc1ccc2c(c1)cc(CN(Cc1cccs1)C(=O)c1ccco1)c1nnnn12,-17%,?,-14%,-29,0%,16µM*
COCC(C)NC(=O)NC(=O)c1ccc(Cl)cc1 (stereo not drawn),2%,?,?,11,25%,-20%
CNS(=O)(=O)c1ccc(Oc2ccc3c(C)cc(=O)oc3c2)c([N+](=O)[O-])c1,.,.,.,.,18%,.
Cc1cccc(-c2nnc(SCC(=O)N3c4ccccc4CCc4ccccc43)n2C)c1,1%,?,1%,-56*,?,23µM*
